Screens deposited in PubChem BioAssay by National Center for Advancing Translational Sciences (NCATS).
HP1b binding inh – blocks HP1-beta chromodomain binding to methylated histone tails. P83916. AlphaScreen HP1-beta / biotin-H3K9me3 peptide binding. Potency, µM (top dose mostly 114 µM), most hits filed as inhibitors. 390,000 tested, 0.56% active. AID 540317; also: nearly all actives have a fitted effect of over 70% in size
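HP1-beta protein (50 nM final) preincubated 30 min at room temperature with biotinylated H3(1-18)K9me3 peptide (50 nM) in PBS pH 7.4, 0.01% Tween-20, then compound added for 30 min. AlphaScreen streptavidin donor/nickel chelate acceptor beads (10 ug/mL final), 30 min dark, luminescence read.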
BAZ2B inh – BAZ2B (human) inhibition | 360,000 tested, 4.4% active | Q9UIF8 | AlphaScreen BAZ2B-H3K14Ac peptide displacement | Potency, µM (highest dose often 114 µM), usual class: inhibitors; also: nearly all actives have a fitted effect of over 60% in size
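Compounds, titrated to a top concentration of 110 uM, were incubated 30 min at room temperature with preformed BAZ2B/acetyl-K14 H3 peptide complex (50 nM each). Proximity signal was measured by AlphaScreen after 20 min with beads.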
L3MBTL1 block – inhibitors of human L3MBTL1; Q9Y468; AlphaScreen L3MBTL1–H3K9me1 peptide binding; Potency, µM (highest dose often 57.1 µM), actives largely listed as inhibitors; 230,000 tested, 0.66% active; also: nearly all actives have a fitted effect of over 60% in size
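Read-out is AlphaScreen signal from streptavidin donor and nickel chelate acceptor beads (10 ug/mL final each) bridging L3MBTL1 (50 nM) and biotinylated K9-monomethylated H3(1-15) peptide (75 nM), after 30 min compound exposure at room temperature.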
GLS inh – blocks human kidney-isoform glutaminase activity; AID 624170; O94925; Potency, µM (series often up to 45.5 µM), usual class: inhibitors; GLS enzymatic activity, qHTS titration; 410,000 tested, 0.21% active
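Read-out is an Amplex red fluorescence increase coupled through glutamate oxidase and HRP, measured before and after 30 min room-temperature incubation. hKGA is in 45 mM KH2PO4 (pH 8.2) with 0.02% Tween-20; glutamine added as 1mM solution.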
G9a block – inhibitors of human histone lysine methyltransferase G9a; G9a H3K9 monomethylation, AlphaScreen, 2 h; Potency, µM (series often up to 102 µM), actives largely listed as inhibitors; 350,000 tested, 8.8% active; AID 504332; also: nearly all actives have a fitted effect of over 75% in size
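G9a (20 nM) preincubated 15 min RT with compounds, then 500 nM biotinylated H3K9 peptide and 20 uM SAM added; 2 h RT reaction. Monomethyl-H3K9 product detected by AlphaScreen with anti-H3K9me1 antibody, streptavidin donor and anti-rabbit IgG acceptor beads.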
JMJD2A Tudor – inhibitors of human JMJD2A Tudor domain; AlphaScreen JMJD2A-Tudor / H3K4me3 peptide binding; 390,000 tested, 4.4% active; Potency, µM (highest dose often 114 µM), hits mostly inhibitors; O75164; also: nearly all actives have a fitted effect of over 50% in size
A number is an active result; n = inactive; u = inconclusive; x = not tested or not shown; ! = not active in a repeat; [ ] = another dose, or the depositor's remark. In the library only some 10% were active in any assay of this set; here they are far more common. Calls follow the shape of the dose curve; as a rule, active = well fitted curve in the direction sought with a large enough effect; inconclusive = small, poorly fitted or top-dose-only effect, or another doubt; inactive = no such curve, though single readings can be large; an effect the other way counts as inactive or inconclusive.

SMILES	HP1b binding inh	BAZ2B inh	L3MBTL1 block	GLS inh	G9a block	JMJD2A Tudor
CCCN1C(=O)C(Cc2nc3ccccc3c(=O)n2CC)c2ccccc21 (stereo unspecified)	n	n	x	n	n	n
CCN1CCN(C(=S)c2ccc([N+](=O)[O-])cc2)CC1	n	n	n	n	10µM	u
Nc1ccc(NC(=S)Nc2ccccc2)cc1	n	n	n	n	n[12.7 µM]	n
COc1ccccc1C(=O)NC(=S)N1CCCc2ccccc21	n	u	n	n	10µM	u
CCOC(CNC(=O)C1CCN(S(=O)(=O)c2ccc3nc4c(c(C(=O)O)c3c2)CCCCC4)CC1)OCC	n	n	x	n	n	n
O=C(CCN1CCCCC1)NNC(=S)NC(=O)c1ccc(Br)cc1	n	u	u	n	11.2µM	u
CCc1cccc(NC(=O)Nc2cccs2)c1	n	u	n	n	13µM	u
O=C1CCCC(=O)C1CS(=O)(=O)c1ccccc1	n	n	x	n	3.2µM	n
O=C(COc1ccc(Br)cc1)NCCCn1ccnc1	n	56µM	x	n	n	n
O=C(NNc1c(Cl)cccc1Cl)c1sccc1Cl	n	n	n	n	13µM	n
CC1=C(C(=O)Nc2ccccc2)C(c2ccccn2)n2nc(SCc3ccccc3Cl)nc2N1 (stereo unspecified)	n	n	x	n	n	n
CCc1ccc(NC(=O)CSc2ccc(-c3ccco3)nn2)cc1	n	n	x	u	u	u
CCOc1ccc(NC(=O)c2cc3cc(C)ccc3n2C)cc1	n	n	x	n	n	n
OCc1c[nH]c2ccccc12	n	n	n	n	13µM!	n
Cn1c(CN(O)S(=O)(=O)c2ccc(Cl)cc2)nnc1C(F)(F)F	n	n	x	n	10µM	n
O=C(CN1CCN(CC(=O)Nc2ccc(-c3ccccc3)cc2)CC1)Nc1ccc(F)cc1	n	n	x	n	35µM	n
Nc1ccn([C@@H]2O[C@H](CO)[C@@H](O)[C@H]2O)c(=O)n1	n	x	x	n	x	n
CC1CCc2ccccc2N1C(=O)c1cccs1 (stereo unspecified)	u	n	x	n	n	56µM
COc1ccccc1C1=Nn2c(COc3ccccc3)nnc2SC1	x	u	n	x	3.2µM	x
CC1(C)CC(=O)C(/C=N/n2cnc3ccccc3c2=O)=C(O)C1	n	50.1µM	x	n	n[2.33 µM]	39.8µM
O=C(NC(Cc1ccccc1)C(=O)NC(Cc1ccccc1)C(=O)O)c1ccccc1 (stereo unspecified)	n	u	n	n	28µM	n
O=[N+]([O-])c1cccc(N/N=C/c2cc([N+](=O)[O-])ccc2O)c1	n	n	n	n	n	n
O=C(COC(=O)c1ccc([N+](=O)[O-])cc1Cl)NCc1ccco1	n	n	n	n	n[12.7 µM]	n
CCc1ccc(NC(=O)CN2C(=O)C(c3ccc(F)cc3)=NC2(C)C)cc1	n	n	x	n	n	n
CCC(=O)Nc1cc(-c2nc3cc(C)cc(C)c3o2)ccc1C	n	n	x	n	n	n
SMILES	HP1b binding inh	BAZ2B inh	L3MBTL1 block	GLS inh	G9a block	JMJD2A Tudor
C(=C\c1ccccc1)/C=N/N1CCN(c2ccccn2)CC1	n	n	n	n	u	u
Cc1ccc(-n2nc(-c3ccco3)cc2C(=O)O)c(C)c1	n	45µM	7.9µM	n	18µM	56µM
CCCN1CNc2c(c(=O)[nH]c(=S)n2CCc2ccc(OCC)c(OCC)c2)C1	n	x	x	x	x	n
COc1ccc(NC(=O)c2ccc(-c3ccc(-c4noc(C)n4)cc3C)cc2)cc1OCCN(C)C	x	x	x	x	16µM	x
Cc1ccc(CN(Cc2ccc(C)o2)C(=S)NCC(=O)O)cc1	n	n	n	n	u	n
CCCN1C(C(=O)c2ccccc2)=C(OC(=O)COc2ccccc2)c2ccccc2S1(=O)=O	n	n	x	n	8.9µM	u
C=C(C)C(=O)Nc1cccc(C2=NOC3(C2)C[C@H](C(N)=O)N(C(=O)c2ccccc2)C3)c1 (stereo partly specified)	u	45µM	x	n	u	22µM
Cc1ccc(-c2noc(-c3ccc(NCc4ccco4)c([N+](=O)[O-])c3)n2)cc1	n	n	x	n	n	n
Cn1c(=O)[nH]c(=O)c2c1nc(CN1CCN(c3ccccc3F)CC1)n2Cc1ccc(F)cc1	n	n	x	n	n	n
Cc1ccc(CN(C)C(=O)c2cc(COc3cccc(C(F)(F)F)c3)on2)o1	n	n	x	n	32µM	n
COc1ccc(NC(=S)N(C(C)C)C2CCN(C(C)C)CC2)cc1Cl	x	n	x	x	45µM	x
COc1ccccc1CNC(=O)CS(=O)(=O)Cc1nc(-c2ccccc2C)oc1C	n	n	x	n	n	n
CCOc1ccc(C(=O)C(c2ccccc2)N2CCOCC2)cc1 (stereo unspecified)	n	n	n	n	n	n
Cc1ccc(NC(=O)NCc2c(-n3cccc3)sc3c2CCCC3)c(Cl)c1	n	u	x	n	n	n
Cc1oc2ncn(C)c(=O)c2c1C(=O)Nc1ccc(F)cc1	n	n	x	n	n	n
CCc1ccccc1NC(=O)CN(C)S(=O)(=O)c1cccc2nsnc12	n	x	x	n	n	n
Cc1cccc(NC(=O)CN2C(=O)N/C(=C/c3cc(C)n(C)c3C)C2=O)c1	n	u	n	n	56µM	n
O=C(c1cccnc1)C1Cc2ccccc2C1=O (stereo unspecified)	n	u	n	n	39.8µM	n
COc1nc(-c2ccc(Cl)cc2)ccc1-c1noc(-c2ccco2)n1	n	n	x	n	2.8µM	n
CCN(CC)CCc1nc(-c2ccccc2)no1	n	n	n	n	12.6µM!	39.8µM
COc1cnc(-c2ccccn2)nc1Sc1c(Cl)cccc1Cl	n	n	n	n	n[12.7 µM]	n
O=S(=O)(O)c1ccc(N=NNc2ccc(Br)cc2)cc1	n	n	x	n	25µM	n
COc1ccc(C)cc1NC(=O)c1ccc2c(c1)N(Cc1cccc(Cl)c1)C(=O)c1ccccc1S2=O (stereo unspecified)	n	n	x	n	n	u
